Screening data from PubChem.
Sampled rows, rich in hits. Any-hit rate of the full collection: about 1.8%.
HDAC3 inhib: HDAC3 deacetylase inhibitors, primary screen, biochemical, fluorescence, cell-free homogeneous | inhibition, % at 8.3 µM | AID 2718, 2010 | recombinant HDAC3, fluorogenic peptide/trypsin coupled | 320,000 compounds, 0.15% hits | Histone deacetylase 3 (Homo sapiens), O15379; in the data active means inhibition above about 26%, passing the limit was not always enough
H9c2 protect: cardioprotection against H2O2-induced cell death, primary screen, uHTS, H9c2 cells, ATPLite luminescence; H9c2 cardiomyocytes, H2O2 injury protection, 2 h; 360,000 compounds, 0.63% hits; protection from H2O2 cell death, % at 20 µM;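 active means compounds giving at least 50% protection of heart cells from peroxide-induced death in the single-dose screen, raw or plate-pattern-corrected value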;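 further: 0% = DMSO wells with peroxide and 100% = DMSO wells without peroxide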
Neddyl block: inhibitors of cullin neddylation, primary screen, biochemical, TR-FRET, uHTS, NAE and Ubc12; AID 651699, 2012; NEDD8-conjugating enzyme Ubc12 (Homo sapiens) + NEDD8-activating enzyme E1 regulatory …; 360,000 compounds, 0.58% hits; inhibition, % at 25 µM; in the data active means inhibition above about 36%
Target sequence (P61081 whole entry, looked up): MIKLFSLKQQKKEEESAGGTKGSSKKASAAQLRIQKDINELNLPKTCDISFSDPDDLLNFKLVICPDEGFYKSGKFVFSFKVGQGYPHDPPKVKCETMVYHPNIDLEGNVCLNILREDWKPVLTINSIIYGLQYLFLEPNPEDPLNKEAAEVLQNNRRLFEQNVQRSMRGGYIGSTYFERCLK
Target sequence (Q13564 whole entry, looked up): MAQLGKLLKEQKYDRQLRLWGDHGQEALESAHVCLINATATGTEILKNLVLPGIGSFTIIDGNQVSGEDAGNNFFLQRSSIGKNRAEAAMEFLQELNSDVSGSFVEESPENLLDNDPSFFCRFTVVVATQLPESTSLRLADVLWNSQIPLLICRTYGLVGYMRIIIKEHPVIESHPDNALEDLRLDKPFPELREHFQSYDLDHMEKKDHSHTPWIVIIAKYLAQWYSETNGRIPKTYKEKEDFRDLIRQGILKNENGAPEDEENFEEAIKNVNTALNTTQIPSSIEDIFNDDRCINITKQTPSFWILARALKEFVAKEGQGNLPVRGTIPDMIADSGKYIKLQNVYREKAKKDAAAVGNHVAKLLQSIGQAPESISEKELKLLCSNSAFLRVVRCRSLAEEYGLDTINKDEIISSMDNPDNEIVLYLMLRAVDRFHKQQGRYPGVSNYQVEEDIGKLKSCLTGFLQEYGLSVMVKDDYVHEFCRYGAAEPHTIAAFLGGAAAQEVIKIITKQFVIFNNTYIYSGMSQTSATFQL
GRK2 inh: compounds blocking aptamer binding on GRK2 – biochemical, human GRK2, bead flow cytometry, HTS, primary screen; AID 488847, 2010; 330,000 compounds, 0.59% hits; FAM-aptamer displacement from GRK2; inhibition of aptamer binding, % at 10 µM;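 active means inhibition of aptamer binding above 40%, roughly 3 SD of noise, on plates passing a quality check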;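 further: median bead fluorescence of bound FAM aptamer so fluorescent compounds give negative values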
GRK2 CP1: GRK2 aptamer-displacing inhibitors, retest, confirmation, biochemical, cherry pick 1, bead flow cytometry; shares compounds with GRK2 inh; bead-bound GRK2, FAM-aptamer displacement; aptamer displacement, % at 10 µM; 2,000 compounds, 4% hits;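 active means aptamer displacement above 40%, near three times the noise of non-fluorescent compounds, on plates passing quality checks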;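 further: negative values mostly reflect intrinsic compound fluorescence rather than true enhancement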
Aptamer quench: quenches fluorescent RNA aptamer, GRK2 hit artifact; shares compounds with GRK2 inh; Fluorescent RNA aptamer beads, quenching, flow cytometry; hits give high values; fluorescence change (kMESF span), kMESF (concentration not given with the values); 110 tested, under 10 active;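 active means compounds whose bead fluorescence drops by more than 37 kMESF across the dose range, marking them as dye quenchers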
Aptamer quench SP: aptamer fluorescence quenching in GRK2 counter-screen; fluorescence response (% of DMSO), % at 10 µM; Carboxyfluorescein RNA aptamer on beads, flow cytometry quenching; hits give low values; shares compounds with GRK2 inh; 2,000 tested, under 10 active;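 active means compounds that quench the bead-bound fluorescent RNA probe, cutting fluorescence to under half of the solvent control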;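 further: counterscreen run without GRK2 so only probe quenching by compound is measured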
GRK2 confirm 2: GRK2 aptamer-displacing inhibitors, hit retest, confirmation, biochemical, cherry pick 2, bead flow cytometry | 360 tested, under 10 active | shares compounds with GRK2 inh | AID 504782, 2011 | inhibition of aptamer binding, % at 10 µM | bead-bound GRK2, FAM-aptamer displacement;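 active means inhibition of aptamer binding above 40%, about triple the noise seen with nonglowing compounds, on plates passing quality control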;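 further: negative values mostly come from compounds that fluoresce themselves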
FAM quench CP2: aptamer fluorescence quenching in GRK2 counter-screen; AID 588494; shares compounds with GRK2 inh; carboxyfluorescein RNA aptamer beads, flow cytometry quenching; hits give low values; fluorescence response vs DMSO, % at 10 µM; 360 tested, under 10 active;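 active means response vs DMSO under 50%, meaning signal dropped by over half, treated as fluorescence quencher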;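 further: labelled aptamer on streptavidin beads without GRK2 as a quench counter-screen; 100% = bead fluorescence of DMSO wells and lower means quenching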
* marks the source's active call; other numbers are inactive results; x = not tested or not shown.

SMILES	HDAC3 inhib	H9c2 protect	Neddyl block	GRK2 inh	GRK2 CP1	Aptamer quench SP	others
c1cncc(-c2ccc3ncnc(NCc4cccs4)c3c2)c1	-0.1	2.2	1.9	7.0	x	x
O=C(CC1SC(N2CCCCC2)=NC1=O)Nc1cccc(C(=O)NCc2ccc(F)cc2)c1 (stereo unspecified)	x	1.7	-1.1	x	23.9	99.1	Aptamer quench=-29.7
O=C(CSc1nc2ccc([N+](=O)[O-])cc2s1)NCC1CCCO1 (stereo unspecified)	7.2	1.2	-35.7	90.0*	1.1	101.8
O=C(CCc1ccc(Oc2cc([N+](=O)[O-])cc([N+](=O)[O-])c2)cc1)NC1CCCC1	-1.2	-8.6	-43.1	99.0*	2.0	91.9
CSc1ccccc1C(=O)Nc1cccc(C)c1	3.4	1.6	5.1	97.0*	-0.4	93.8
O=C(C1CCCCCC1)N1CC[C@@H](N2CCC(O)CC2)[C@H](O)C1	-0.6	-0.5	-3.6	31.0	-5.1	102.5
COc1ccc(-c2ncncc2-c2csc(C)n2)c(O)c1OC	-1.1	0.8	-3.3	0.0	x	x
COc1ccc2[nH]c(=O)c(CN(C3CCCCC3)C(c3nnnn3Cc3ccco3)C(C)C)cc2c1 (stereo unspecified)	9.1	94.8*	9.4	2.0	x	x
Nc1nc(COc2ccccc2C=O)nc(Nc2ccccc2)n1	8.2	7.3	-0.6	0.0	x	x
COc1ccccc1N1CCN(CCCn2c(=S)[nH]c3ccccc3c2=O)CC1	13.0	4.1	-2.2	0.0	x	x
O=C(CSc1cn[nH]n1)Nc1nc2ccccc2s1	1.7	-2.6	8.9	4.0	x	x
O=S(=O)(NC1C2CC3CC(C2)CC1C3)c1ccc(F)cc1 (stereo unspecified)	x	-5.5	10.9	x	x	x
Cc1c(/C=N\NC(=O)c2c[nH]c3ccccc23)cnn1C	8.8	0.1	-2.2	99.0*	-2.1	91.0
CCOC(=O)C1CCN(C(=S)Nc2ccc(S(N)(=O)=O)cc2)CC1	-0.7	-5.9	-8.4	0.0	x	x
COc1cc(/C=C/C(=O)OCC(=O)NCc2cccs2)ccc1OCC#N	-1.3	-0.5	12.1	0.0	x	x
COc1ccc(C(=O)NCC(C)(C)SCc2c(C)cc(C)cc2C)cc1	-3.9	-14.2	-1.9	50.0*	-1.6	98.2
COCc1c(C(=O)N(C)Cc2ccccc2N2CCCC2)oc2ccccc12	x	-10.7	4.9	x	x	x
COc1ccccc1CNC(=O)COC(=O)c1cc(-c2ccco2)nc2ccccc12	1.6	27.2	6.7	49.0*	33.9	96.7
CN(CC(=O)NC1CCCCC1)S(=O)(=O)c1ccc2c(c1)c(=O)n(C)c(=O)n2C	-1.0	0.5	0.9	9.0	x	x
CCc1nc2ccc(C(=O)N3CCN(S(=O)(=O)CC)CC3)cn2c1N(C)Cc1cccs1	x	-1.1	-0.1	x	x	x
COc1ccc(/C=C2\CCc3c2nc2ccccc2c3C(=O)O)cc1OC	1.0	5.8	31.2	1.0	17.2	99.8
C[C@H](O)[C@H](O)[C@H]1CNc2nc(N)[nH]c(=O)c2N1	-24.3	-13.9	x	2.0	x	x
COCCN1Cc2cccc(C(=O)Nc3ccc(-c4nc5ccccc5[nH]4)cc3)c2C1=O	-5.4	0.5	x	0.0	x	x
C/C(=N/NC(=O)c1cc2ccccc2cc1O)c1ccco1	-5.7	-7.7	21.4	3.0	x	x
CCCn1c(SC(C)C(=O)NCC2CCCO2)nc2sc3c(c2c1=O)CCC3 (stereo unspecified)	-8.9	6.7	-5.0	1.0	x	x	GRK2 confirm 2=-7.8;FAM quench CP2=98.0
SMILES	HDAC3 inhib	H9c2 protect	Neddyl block	GRK2 inh	GRK2 CP1	Aptamer quench SP	others
COc1ccc(NC(=O)C(=O)N2N=C3CCCCC3C2(O)C(F)(F)F)cc1 (stereo unspecified)	-13.3	1.9	0.0	41.0*	x	x	GRK2 confirm 2=8.9;FAM quench CP2=109.0
Cn1c(=O)c(C(=O)NNC(=O)c2cccc(Cl)c2)c(O)c2ccccc21	-1.3	-15.0	25.4	90.0*	65.4*	141.5	Aptamer quench=-35.4
Cn1c(-c2ccc3nc(N)sc3c2)nc2cc(N)ccc21	-3.1	5.7	x	52.0*	4.4	95.5
COc1ccccc1CNc1ccc(CNc2ncn[nH]2)cc1	6.6	16.2	-4.2	52.0*	-1.1	98.4
O=C(O)CCn1c(-c2ccccn2)nc2ccccc21	-6.8	0.4	x	27.0	3.6	95.0
O=C(N/N=C/c1ccccn1)c1cc(-c2ccc(Br)s2)[nH]n1	-4.2	46.8	-9.7	0.0	x	x
C=CCn1c(=O)n(C(=O)OCC)c2cc(Br)ccc21	-2.9	-1.8	-2.6	0.0	x	x
O=C(CSc1nccn1-c1ncc(C(F)(F)F)cc1Cl)c1ccc(Cl)cc1	-0.3	-3.9	14.6	0.0	x	x
CC(O)(c1cccc(F)c1)c1nc(-c2cncnc2)cs1 (stereo unspecified)	x	0.7	1.2	x	x	x
O=C(COc1ccc2ccccc2c1)NNC(=O)C(=O)Nc1ccccc1	-2.7	4.6	-3.9	0.0	x	x
COc1cc(C(=O)O/N=C2\C=CC(=O)C(C)=C2)cc(OC)c1OC	62.4*	-11.8	36.9	0.0	x	x
COc1cc(/C=C2\CC/C(=C\c3cc(OC)c(OC)c(OC)c3)C2=O)cc(OC)c1OC	0.2	29.4	3.4	22.0	x	x
O/C(=C\Sc1nnc(Cc2ccccc2)o1)c1ccc(F)cc1	-2.2	5.3	0.1	49.0*	x	94.1
CC(C)CN1C(=O)C(=O)N(CC(=O)NC(C)CCc2ccccc2)C1=O (stereo unspecified)	x	0.8	2.8	x	x	x
C=C(C)CCC(C)N1CCC(n2nccc2NC(=O)CCCc2ccccc2)CC1 (stereo unspecified)	-0.8	1.6	-2.2	0.0	x	x
CC1(c2nnc(-c3ccc(F)cc3)o2)CC(c2ccncc2)=NO1 (stereo unspecified)	-2.4	x	x	1.0	x	x
